Bioassay records: PubChem BioAssay, several laboratories
M1 antagonist – antagonists of rat M1 muscarinic receptor | P08482 | CHO-M1 cells, Fluo-4 calcium, ACh EC80 antagonist mode; active compounds read low | B-score at 10 µM | 64,000 tested, 3.4% active;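 active = calcium fluorescence response, raw or row-and-column corrected B-score, differing from the plate sample mean either way at a set confidence level, mostly lower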
M1 ag – activates the M1 muscarinic receptor | CHO-M1 cells, Fluo-4 calcium fluorescence, agonist mode; active compounds read high | B-score at 10 µM | 64,000 tested, 3% active;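 active = fluorescence rise, raw or as B-score row- and column-corrected plate score, outside the 99.7% band of its plate's samples, either direction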
Cav3 T inh – blocks human Cav3.2 T-type calcium channel | Cav3.2-expressing cells, Fluo-4 calcium fluorescence FDSS; active compounds read low | B-score at 10 µM | 100,000 tested, 4% active | AID 449739;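 active = single-dose well whose peak fluorescence ratio is a statistical outlier from its plate by either plate-standardised score or position-corrected B-score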
Target sequence (O95180 whole entry, looked up): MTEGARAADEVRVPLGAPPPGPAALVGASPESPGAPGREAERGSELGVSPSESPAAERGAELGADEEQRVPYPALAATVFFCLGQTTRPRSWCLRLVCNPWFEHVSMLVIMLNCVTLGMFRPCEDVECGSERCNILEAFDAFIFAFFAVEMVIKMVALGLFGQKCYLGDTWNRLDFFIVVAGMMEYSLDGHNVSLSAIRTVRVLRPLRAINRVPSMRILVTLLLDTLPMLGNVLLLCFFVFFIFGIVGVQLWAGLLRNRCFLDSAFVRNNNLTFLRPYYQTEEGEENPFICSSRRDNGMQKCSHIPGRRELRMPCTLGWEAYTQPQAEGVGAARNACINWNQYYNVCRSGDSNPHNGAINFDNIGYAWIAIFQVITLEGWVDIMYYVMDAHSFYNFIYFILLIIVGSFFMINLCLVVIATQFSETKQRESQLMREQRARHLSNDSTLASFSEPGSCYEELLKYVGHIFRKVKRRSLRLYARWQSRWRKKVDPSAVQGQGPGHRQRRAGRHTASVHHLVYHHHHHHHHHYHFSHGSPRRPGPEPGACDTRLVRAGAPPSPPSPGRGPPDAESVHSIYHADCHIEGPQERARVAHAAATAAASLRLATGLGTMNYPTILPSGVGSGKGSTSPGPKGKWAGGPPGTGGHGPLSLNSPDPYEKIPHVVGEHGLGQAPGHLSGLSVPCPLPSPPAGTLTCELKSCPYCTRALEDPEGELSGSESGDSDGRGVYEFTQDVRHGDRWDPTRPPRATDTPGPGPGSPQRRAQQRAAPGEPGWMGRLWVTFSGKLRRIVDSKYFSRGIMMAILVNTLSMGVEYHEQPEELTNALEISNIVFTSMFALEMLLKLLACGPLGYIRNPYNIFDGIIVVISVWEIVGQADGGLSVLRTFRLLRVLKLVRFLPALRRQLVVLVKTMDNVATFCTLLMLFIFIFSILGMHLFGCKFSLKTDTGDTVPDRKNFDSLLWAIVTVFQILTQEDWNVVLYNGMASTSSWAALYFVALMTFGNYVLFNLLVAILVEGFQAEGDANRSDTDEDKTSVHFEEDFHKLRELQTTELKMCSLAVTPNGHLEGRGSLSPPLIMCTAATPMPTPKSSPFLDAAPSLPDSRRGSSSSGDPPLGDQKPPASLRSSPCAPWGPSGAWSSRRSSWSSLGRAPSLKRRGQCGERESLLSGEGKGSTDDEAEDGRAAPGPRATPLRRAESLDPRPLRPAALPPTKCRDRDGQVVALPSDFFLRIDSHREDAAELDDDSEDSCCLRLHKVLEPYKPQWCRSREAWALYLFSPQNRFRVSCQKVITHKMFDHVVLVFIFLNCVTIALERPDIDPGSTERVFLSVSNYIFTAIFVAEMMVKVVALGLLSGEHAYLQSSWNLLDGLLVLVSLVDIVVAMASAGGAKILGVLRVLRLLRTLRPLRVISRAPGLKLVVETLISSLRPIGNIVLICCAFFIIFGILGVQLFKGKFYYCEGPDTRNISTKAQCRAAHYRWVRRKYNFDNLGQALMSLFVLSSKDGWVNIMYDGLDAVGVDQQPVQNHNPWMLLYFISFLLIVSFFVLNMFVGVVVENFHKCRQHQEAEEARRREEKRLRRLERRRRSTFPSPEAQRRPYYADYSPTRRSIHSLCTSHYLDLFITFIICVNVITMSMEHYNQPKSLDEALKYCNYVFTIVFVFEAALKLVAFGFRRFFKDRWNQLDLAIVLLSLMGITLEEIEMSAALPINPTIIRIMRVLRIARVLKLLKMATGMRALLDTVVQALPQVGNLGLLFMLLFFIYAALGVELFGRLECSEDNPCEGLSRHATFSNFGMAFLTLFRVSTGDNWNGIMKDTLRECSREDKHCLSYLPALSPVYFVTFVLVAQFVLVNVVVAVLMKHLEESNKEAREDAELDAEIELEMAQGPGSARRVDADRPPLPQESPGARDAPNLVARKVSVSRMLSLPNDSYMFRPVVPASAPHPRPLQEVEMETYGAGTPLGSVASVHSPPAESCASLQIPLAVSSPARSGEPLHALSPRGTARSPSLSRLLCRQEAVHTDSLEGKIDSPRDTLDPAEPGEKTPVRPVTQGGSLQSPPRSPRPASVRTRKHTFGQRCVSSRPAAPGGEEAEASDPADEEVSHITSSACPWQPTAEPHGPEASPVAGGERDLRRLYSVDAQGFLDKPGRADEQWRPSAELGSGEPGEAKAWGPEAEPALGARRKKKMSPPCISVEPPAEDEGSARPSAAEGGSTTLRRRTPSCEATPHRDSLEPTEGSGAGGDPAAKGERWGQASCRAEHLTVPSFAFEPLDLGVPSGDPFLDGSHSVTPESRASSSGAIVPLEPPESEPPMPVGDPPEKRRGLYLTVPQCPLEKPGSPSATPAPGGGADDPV
PLAP act – activates human placental alkaline phosphatase; P05187; purified PLAP enzyme, luminescent substrate read-out; active compounds read high; activation fold at 20 µM; 96,000 tested, 1.2% active; AID 696; in the data active = activation fold above about 2
A number is an active result; – = inactive; · = no result shown. This is a sample that favours compounds with a hit; in the whole collection about 7.6% have one here.

SMILES	M1 antagonist	M1 ag	Cav3 T inh	PLAP act
Cc1ccc(NC(=O)NNC(=O)Cn2nc(-c3ccccc3)c(-c3ccccc3)c(C#N)c2=O)cc1	·	·	-7	–
COCn1c(COc2ccc3ccccc3c2)nc2ccccc21	·	·	-5.3	·
COc1ccc(C2c3c(-c4ccccc4O)n[nH]c3C(=O)N2CCc2ccc(OC)c(OC)c2)cc1 (centres undefined)	–	–	–	2.8
CCC1=CC(c2ccccc2)n2ncnc2N1 (centres undefined)	·	·	–	·
Cn1c(=O)n(CCc2ccccc2)c(=O)c2c1nc1n2CCCN1c1ccc(F)cc1	–	–	·	·
CN(C)c1nc(NCc2ccccc2)nc(SCC(=O)Nc2ccccc2)n1	·	·	–	–
CCc1ccc(CSc2nccn2-c2ccccc2)cc1	·	·	-5.4	–
Cc1nnc(NC(=O)CSc2nnc(CCc3nc4ccccc4[nH]3)n2C)s1	–	–	–	2.1
CCC(Cc1ccccc1)NC(=O)C1CCN(S(=O)(=O)c2c(C)noc2C)CC1 (centres undefined)	·	·	–	–
O=c1/c(=C/c2ccco2)sc2nc(-c3ccccc3Br)nn12	–	–	–	2.2
COC(=O)c1[nH]c2ccccc2c1NC(=O)CN1CCCCCC1	–	–	–	–
Cc1ccc(S(=O)(=O)c2c(C)cc(C)nc2Oc2cccc(C(F)(F)F)c2)cc1	·	·	-6.3	–
Cc1ccc(OCC(O)CNC(=O)c2ccccc2C(=O)O)cc1 (centres undefined)	·	·	–	–
COc1ccc(-c2nnc(SCC(=O)Nc3cc(F)ccc3C)o2)cc1	–	–	-5.6	–
CC(C)(C)c1ccc(-c2nnc(SCCC#N)n2C2CCCC2)cc1	–	–	-4.4	–
COc1ccc(C(=O)Nn2cnc3scc(-c4cccs4)c3c2=O)c(O)c1	–	–	-9	·
CN1CCC(=NNC(=O)C(=O)NC(C)(C)C)CC1	·	·	–	–
Cc1nnc(N2C(=O)C(O)=C(C(=O)c3ccco3)C2c2ccc(F)cc2)s1 (centres undefined)	–	18	–	–
CCCCc1ccc(Nc2ncnc3nc[nH]c23)cc1	–	–	·	–
Fc1cccc(Cn2cc(C(=S)N3CCCCC3)c3ccccc32)c1	·	·	-4.9	–
O=C(Nc1ccc(OC(F)(F)F)cc1)C1CCCN(S(=O)(=O)c2cccnc2)C1 (centres undefined)	–	–	–	–
CC(C)CCNC(=O)C(c1ccncc1)N(Cc1cccs1)C(=O)Cn1nnc(-c2ccc(F)cc2)n1 (centres undefined)	·	·	-7.4	·
COc1ccc(S(=O)(=O)NCc2ccccn2)c(Cl)c1Cl	–	–	·	2.1
COc1ccccc1CNC(=O)C(CC(C)C)NC(=O)C1CCC(C)CC1 (centres undefined)	·	·	-5.84	–
COCCCN1C(=O)C(O)=C(C(=O)c2ccco2)C1c1ccc(Br)cc1 (centres undefined)	–	–	–	–
SMILES	M1 antagonist	M1 ag	Cav3 T inh	PLAP act
CC(=O)N(CN1C(=O)c2ccccc2C1=O)c1ccccc1	–	–	–	–
Cc1ccc(C(C(=O)NC2CCCCC2)N(CCC(C)C)C(=O)CNC(=O)c2ccco2)o1 (centres undefined)	–	–	-4.7	–
CCCCn1c(SCc2nnc(-c3ccccc3)o2)nc2c1c(=O)n(C)c(=O)n2C	–	3	–	–
COc1ccc(C(=O)COC(=O)C(CCCCN2C(=O)C3C4C=CC(C4)C3C2=O)N2C(=O)C3C4C=CC(C4)C3C2=O)cc1 (centres undefined)	·	·	-3.7	·
CCC(=O)N1CCN(c2ccccc2NC(=O)Cc2ccccc2)CC1	–	–	-4.98	–
O=C(CSc1ccc2nnc(-c3ccc(Cl)cc3)n2n1)N1CCc2ccccc21	·	·	·	–
COc1cccc(CNC(=O)C2CCCN(S(C)(=O)=O)C2)c1 (centres undefined)	–	–	–	–
O=C(CC1(O)C(=O)N(Cc2ccc3c(c2)OCO3)c2ccccc21)c1ccccc1 (centres undefined)	–	–	–	–
Cc1sc2ncnc(NCC3CCCO3)c2c1C (centres undefined)	·	·	-7.6	–
CC(=O)Nc1nc(C)c(-c2csc(Nc3cccc([N+](=O)[O-])c3)n2)s1	·	·	–	–
Cc1ccccc1N(CC(=O)N/N=C/c1cc(C)n(-c2ccccc2C)c1C)S(C)(=O)=O	·	·	-9.8	–
CCOC(=O)C(CC)Sc1nc2c(c(=O)[nH]c(=O)n2C)n1CCc1ccccc1 (centres undefined)	–	–	–	2.8
O=C(CSc1nnc(-c2ccc(Br)cc2)n1C1CCCCC1)N1CCCC1	–	–	–	·
Cc1ccc(-n2nc3c(c2NC(=O)c2cccs2)CSC3)cc1	–	–	-6.3	–
Cc1cccc(NC(=S)NNC(=O)c2sccc2C)c1	·	·	–	2.1
O=C(NC(NNc1ccc([N+](=O)[O-])cc1)(C(F)(F)F)C(F)(F)F)c1ccccc1Cl	·	·	-8.5	–
CC1(C)C=C(c2ccc(O)cc2)CC(C)(C)N1	–	–	–	–
Cc1ccc(NC(=O)CSc2nnc(-c3ccc(S(=O)(=O)N4CCCC4)cc3)o2)cc1C	–	–	–	–
Cc1ccc(-c2nn(CC(=O)O)c(=O)c3ccccc23)cc1	–	–	–	·
CCOc1ccccc1NC(=O)NC1(C(=O)N2CCN3CCCC3C2)CCCCC1 (centres undefined)	–	–	–	2.1
CC(CN1CCCC1)OC(=O)COc1ccccc1 (centres undefined)	–	–	–	–
CCc1[nH]nc2c1C(c1ccc(Br)s1)C(C#N)=C(N)O2 (centres undefined)	2.5	–	–	–
Cn1c(SCC(=O)N2CCN(S(=O)(=O)c3ccc(Cl)cc3)CC2)nc2ccccc21	·	·	–	–
CC12CC(NC(=O)N1c1cccc(C(=O)N3CCN(c4ccccc4)CC3)c1)c1ccccc1O2 (centres undefined)	–	–	-5.4	–
COc1nnc(-c2ccc(N3CCCCC3)c(N)c2)c2ccccc12	–	–	-6.9	·
SMILES	M1 antagonist	M1 ag	Cav3 T inh	PLAP act
CC(C)(C)C1CCC2(CC1)C(C#N)=C(SCC(=O)Nc1ccccc1)NC(=O)C2C#N (centres undefined)	–	–	-6.7	–
C=CCNC(=S)Nc1ccccc1	·	·	–	–
CCCCN1CC(O)=C(c2nc3ccccc3s2)C1=N	–	–	–	–
CCSc1nc2cc(C(=O)OC)ccc2c(=O)n1CC	–	–	–	·
Nn1c(SCC(=O)Nc2ccc(S(=O)(=O)N3CCCC3)cc2)nnc1C(F)(F)F	–	–	–	–
COc1ccc(S(=O)(=O)N2CCC(C(N)=O)CC2)cc1	–	–	–	·
COc1ccc(NS(=O)(=O)c2ccc3oc4ccccc4c3c2)cn1	–	–	–	–
Cc1nn(Cc2ccc(Cl)c(Cl)c2)c(C)c1NC(=O)c1sc2ccccc2c1Cl	·	·	-8.1	–
Cc1ccc(C)c(NC(=O)C2C(c3ccccc3)C2(Cl)Cl)c1 (centres undefined)	·	·	-4.6	–
COc1ccccc1-c1cc2nc(C)c(CCC(=O)NC(C)CCc3ccco3)c(C)n2n1 (centres undefined)	·	·	–	–
Cc1ccccc1Cn1c(=N)n(CC(=O)c2ccco2)c2ccccc21	–	–	-4.2	–
CCOc1ccccc1NC(=O)CN(c1ccc(C)cc1)S(=O)(=O)c1c(C)noc1C	–	–	-4.7	–
O=C(O)CCCCCNC(=O)CCn1cnc2ccccc2c1=O	–	–	–	–
